Results on 24 molecules are retold here after PubChem BioAssay (NCATS).

SMILES strings stand for the structures. “And” between values parts separate entries of the source, which are not always exact repeats. Identical values can stand only once. Records with an inconclusive call do not appear. Values without a mark were called inactive. The source made the active and inactive calls. Calls follow the shape of the dose curve; as a rule, active = well fitted inhibition curve with a large enough effect; inconclusive = small, poorly fitted or top-dose-only effect; inactive = flat fitted curve, though single readings scatter.

The target in assay [1] is Calcium and integrin-binding protein 1 (Homo sapiens) (UniProt Q99828). The assay is described as follows: Primary qHTS for Identification of Calcium Integrin Binding Protein 1 (CIB1) Competitor (AID 1508620).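 Also: GST tagged CIB1 binding a fluorescein labelled alphaIIb integrin peptide tracer; top concentration of the series differs between compounds.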 As to conditions: CIB1-GST / FITC-alphaIIb peptide fluorescence polarization; series mostly up to 114 µM. The method in brief:
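CIB1-GST (1 uM final) and compound incubated 15 min at room temperature before adding FITC-alphaIIb peptide tracer (100 nM final). Competition for binding read by fluorescence polarization (ex 480, em 540) after another 15 min at room temperature.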

The nature of assay [2]: Primary qHTS for inhibitors of nuclear receptor binding SET domain protein 2 (NSD2) in an isogenic RCH-ACV NSD2 p.E1099K mutant (9B) (AID 1645876). Also: nearly all actives have a fitted effect of over 70% in size. Also: potency is read from the fitted curve at half-maximal effect. The conditions noted are these: RCH-ACV (leukaemia line) NSD2 E1099K (9B) viability, CellTiter-Glo, 72 h; series mostly up to 44.9 µM. In general terms: qHTS replaces the single test concentration by a dilution series.
% is scaled to controls: 0 for no effect and ±100 for the full control effect.

Sequence of Calcium and integrin-binding protein 1 (Homo sapiens) (Q99828 whole entry, looked up): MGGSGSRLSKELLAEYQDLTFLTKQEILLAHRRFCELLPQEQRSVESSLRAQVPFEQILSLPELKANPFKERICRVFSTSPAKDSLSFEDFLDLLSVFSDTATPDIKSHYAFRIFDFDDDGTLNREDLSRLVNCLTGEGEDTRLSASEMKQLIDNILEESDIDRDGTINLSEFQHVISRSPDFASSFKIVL

For `CC(C)(O[C@@H]1O[C@H](CO)[C@@H](O)[C@H](O)[C@H]1O)C(OC(=O)/C=C\c1ccc(O)cc1)C(=O)OCc1ccc(O[C@@H]2O[C@H](CO)[C@@H](O)[C@H](O)[C@H]2O)cc1` (stereo partly drawn), the Potency result in assay [1] and in assay [2] was “inactive” throughout.
Consider `COc1cc(C2c3cc4c(c(O)c3CC(CO)C2C(=O)O)OCO4)cc(OC)c1O` (stereo not drawn), for which the Potency result in assay [1] is “inactive”. In addition, the Potency in assay [2] is 2.52 µM (active).
With `CC(=O)c1ccc(O[C@@H]2O[C@H](CO)[C@@H](O)[C@H](O)[C@H]2O)cc1`, the Potency result in assay [1] and in assay [2] was “inactive” in each case.
Regarding `Cc1ccc([N+](=O)[O-])cc1S(=O)(=O)N(C)/N=C/c1cnc2ccc(Br)cn12`, the Potency result in assay [1] was “inactive”. Besides, the Potency in assay [2] is 12.9 nM (active) and 93.4 nM (active).
Consider `CC1(C(=O)O)CCCC2(C)C3CCC4CC3(CCC12)CC4=O` (stereo not drawn), for which the Potency entry in assay [1] and in assay [2] was “inactive” throughout.
Take `COC(=O)C1(C)c2[nH]c3ccccc3c2CCN1C(=O)CCl` (stereo not drawn): the Potency entry in assay [1] is “inactive”. Also, the Potency in assay [2] was 2.58 µM (active).
On to `C[S+](CC[C@H](N)C(=O)[O-])C[C@H]1O[C@@H](n2cnc3c(N)ncnc32)[C@H](O)[C@@H]1O` (stereo partly drawn), for which the Potency entry in assay [1] and in assay [2] was “inactive” in each case.
As for `O=C(OC1C=C(CO)C2C(OC3OC(CO)C(O)C(O)C3O)OC=CC12)c1ccc(O)cc1` (stereo not drawn), the Potency result in assay [1] and in assay [2] was “inactive” each time.
With `CC(=O)c1ccc2c(c1)C(O)C(C(C)(C)O)O2` (stereo not drawn), the Potency entry in assay [1] and in assay [2] was “inactive” in each case.
As to `COc1cc(O)cc(C)c1C(=O)OC1C(CO)OC(OC2C(O)C(O)C(O)C(O)C2O)C(O)C1O` (stereo not drawn), the Potency result in assay [1] and in assay [2] was “inactive” each time.
For the molecule `O=C(/C=C/c1ccc(O)cc1)N[C@@H](Cc1ccc(O)cc1)C(=O)O`, the Potency entry in assay [1] and in assay [2] was “inactive” each time.
In the case of `C/C=C1\[C@H](O[C@@H]2O[C@H](CO)[C@@H](O)[C@H](O)[C@H]2O)OC=C(C(=O)OC)[C@H]1CC(=O)O`, the Potency result in assay [1] and in assay [2] was “inactive” throughout.
Consider `CC1OC(OC2C(O)C(OC3CCC4(C)C(CCC5(C)C4CC=C4C6CC(C)(COC7OC(CO)C(O)C(O)C7O)CC(O)C6(C)CCC45C)C3(C)C)OC(C(=O)O)C2O)C(O)C(O)C1OC1OCC(O)C(O)C1O` (stereo not drawn), for which the Potency entry in assay [1] was “inactive”. The activity change, negative = viability loss in assay [2] is -10.7% [at 9.23 µM].
Take `O=C(O)C(O[C@@H]1O[C@H](CO[C@@H]2O[C@H](CO)[C@@H](O)[C@H](O)[C@H]2O)[C@@H](O)[C@H](O)[C@H]1O)c1ccccc1` (stereo partly drawn): the Potency result in assay [1] and in assay [2] was “inactive” in each case.
As to `C[C@@H]1O[C@@H](O[C@@H]2[C@@H](O)[C@@H](O[C@]3(CO)O[C@H](CO)[C@@H](O)[C@@H]3OC(=O)/C=C/c3ccc(O)cc3)O[C@H](CO)[C@H]2OC(=O)/C=C/c2ccc(O)cc2)[C@H](O)[C@H](O)[C@H]1O[C@@H]1O[C@@H](C)[C@H](O[C@@H]2OC[C@](O)(CO)[C@H]2O)[C@@H](O)[C@H]1O`, in assay [1], the Potency entry is “inactive”. The outcome in assay [2] is “inactive [at 9.23 µM]”.
Take `CCN(CC)c1ccc2c(O)c(C=Nc3ccc(CC(=O)O)c(-c4c5c(nc6ccccc46)CCC(C(=O)NN)C5)c3)c(=O)oc2c1` (stereo not drawn): in assay [1], the Potency result was “inactive”. Besides, the Potency in assay [2] was 2.9 µM (active).
For `C[C@@H]1O[C@@H](O[C@H]2[C@H](OC(=O)[C@]34CCC(C)(C)C[C@H]3C3=CCC5[C@@]6(C)CC[C@H](O[C@@H]7O[C@H](C(=O)O)[C@@H](O)[C@H](O)[C@H]7O[C@@H]7O[C@H](CO)[C@H](O)[C@H](O)[C@H]7O)[C@@](C)(C=O)C6CC[C@@]5(C)[C@]3(C)C[C@H]4O)O[C@H](C)[C@H](O[C@@H]3O[C@H](C)[C@H](O)[C@H](O)[C@H]3O)[C@@H]2O)[C@H](O)[C@H](O)[C@H]1O[C@@H]1OC[C@@H](O)[C@H](O[C@@H]2O[C@H](CO)[C@@H](O)[C@H](O)[C@H]2O)[C@H]1O` (stereo partly drawn), the activity change, negative = inhibition in assay [1] was -0.579% [at 12.4 µM]. Besides, the activity change, negative = viability loss in assay [2] is -94% [at 4.96 µM].
Consider `C=C[C@H]1[C@H](O[C@@H]2O[C@H](CO)[C@@H](O)[C@H](O)[C@H]2O)OC=C(C(=O)OC)[C@H]1C/C=C(/C=O)[C@@H]1C(C(=O)OC)=CO[C@@H](O[C@@H]2O[C@H](CO)[C@@H](O)[C@H](O)[C@H]2O)[C@@H]1C=C`, for which the Potency entry in assay [1] and in assay [2] was “inactive” in each case.
Turning to `OC[C@H]1O[C@@H](OCCc2ccccc2)[C@H](O[C@@H]2OC[C@](O)(CO)[C@H]2O)[C@@H](O)[C@@H]1O`, the Potency entry in assay [1] and in assay [2] was “inactive” each time.
For the molecule `O=C1NC(Cc2ccccc2)C(=O)N2CCCC12` (stereo not drawn), the Potency result in assay [1] and in assay [2] was “inactive” throughout.
As to `CC1=C(/C=C/C(C)=C\C=C\C(C)=C/C(=O)O)C(C)(C)CCC1`, the Potency result in assay [1] and in assay [2] was “inactive” each time.
For the molecule `C[C@@H]1CC[C@]2(C(=O)OC3OC(CO)C(O)C(O)C3O)CC[C@]3(C)C(=CCC4[C@@]5(C)CC[C@H](O)[C@](C)(C(=O)O)C5CC[C@]43C)C2[C@]1(C)O` (stereo partly drawn), the Potency entry in assay [1] and in assay [2] was “inactive” throughout.
Regarding `COC(=O)C(C)C1CCC2(C)C(=O)C=CC(C)(O)C2C1O` (stereo not drawn), the Potency entry in assay [1] and in assay [2] was “inactive” throughout.
As to `CC(=O)O[C@@H]1C[C@@H](OC(C)=O)C(C)(C)/C=C/[C@H](C)[C@H](OC(C)=O)[C@@]2(O)C[C@H](C)[C@H](OC(=O)c3ccccc3)[C@@H]2/C=C/1C`, the Potency result in assay [1] and in assay [2] was “inactive” throughout.
